Test results published in PubChem BioAssay AID652115 (Broad Institute, 2013).
Among all 330,000 compounds or so, about 3,800 (1.2%) were called active. This is one part of a sample in which actives are shown more often than they occur. Unmarked numbers belong to inactive results. Rule as the data show it: active = inhibition above about 15%; inconclusive = no clear call, values can overlap the other calls; inactive = below that.

What follows are molecules tested against NAD-dependent protein deacylase sirtuin-5, mitochondrial (Homo sapiens) (UniProt Q9NXA8) (assay: SIRT5 desuccinylase inhibitors, primary screen, biochemical, fluorescence imaging, single point, set 5 (AID 652115)). Conditions: Purified SirT5, succinyl-peptide AMC, trypsin-coupled fluorescence; at 15 µM; stronger effect = higher value.
Chain of NAD-dependent protein deacylase sirtuin-5, mitochondrial (Homo sapiens) (Q9NXA8 whole entry, looked up): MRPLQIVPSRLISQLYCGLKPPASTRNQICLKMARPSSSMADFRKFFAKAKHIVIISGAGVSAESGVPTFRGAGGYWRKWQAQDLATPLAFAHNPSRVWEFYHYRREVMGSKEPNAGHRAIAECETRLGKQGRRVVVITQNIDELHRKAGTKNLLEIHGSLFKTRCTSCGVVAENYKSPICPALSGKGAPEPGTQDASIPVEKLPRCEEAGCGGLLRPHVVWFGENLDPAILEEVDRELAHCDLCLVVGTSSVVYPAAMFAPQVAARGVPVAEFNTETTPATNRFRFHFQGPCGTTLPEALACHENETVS

Row | Structure (SMILES) | inhibition
1 | Cc1ccccc1S(=O)(=O)N[C@H]1CC[C@@H](CCn2cc(Cc3ccccc3)nn2)O[C@H]1CO | 31.4% (active)
2 | C[C@H](CO)N1C[C@H](C)[C@@H](CN(C)S(=O)(=O)c2cccc(F)c2)Oc2cc(C#CCN(C)C)ccc2S1(=O)=O | 0.005%
3 | COc1ccc2c3c([nH]c2c1)[C@H](CO)N(C(=O)NC1CCCC1)CC31CN(C(=O)Nc2cccc(F)c2)C1 | 5.32%
4 | Cn1cnc(S(=O)(=O)N2C[C@H](O)COC[C@@H]3O[C@H](CC(=O)NC4Cc5ccccc5C4)CC[C@H]32)c1 | 1.91%
5 | COc1cccc(NC(=O)CN(C)CC(=O)Nc2ccc3c(c2)CCC3)c1 | 2.3%
6 | O=[N+]([O-])c1ccc2c(c1)Nc1nc3ccccc3nc1N2 | 1.03%
7 | COc1ccccc1S(=O)(=O)N1CC[C@@H]2[C@H]1c1cc(-c3ccccc3)ccc1N[C@@H]2CO | 2.02%
8 | c1ccc(CCc2ccccn2)cc1 | 9.65%
9 | C=C(C)COc1ccc(-c2ncncc2-c2ccc(OC)cc2)c(O)c1 | 24.8% (active)
10 | CCCNC(=O)N1CC(=O)N2[C@H](CO)[C@H](c3ccc(C#Cc4cccc(OC)c4)cc3)[C@H]2C1 | -0.038%
11 | COCC#Cc1ccc2c(c1)O[C@@H](CN(C)S(C)(=O)=O)[C@H](C)CN([C@H](C)CO)S2(=O)=O | -0.381%
12 | C[C@@H]1CN([C@@H](C)CO)S(=O)(=O)c2ccc(C#CCN(C)C)cc2O[C@@H]1CN(C)S(=O)(=O)c1cccc(F)c1 | 2.43%
13 | CCC(=O)N1[C@H](C(=O)NC2CCC2)[C@@H](CO)[C@@H]2Cn3c(cccc3=O)[C@@H]21 | -8.06%
14 | CO[C@@H]1CN(C)C(=O)c2cc(NC(=O)C3CCC3)ccc2OC[C@H](C)N(Cc2nccs2)C[C@H]1C | -1.69%
15 | C[C@@H]1CN([C@H](C)CO)C(=O)c2cc(C#CC3CCCC3)cnc2O[C@H]1CN(C)S(C)(=O)=O | -4.07%
16 | COc1cccc(C#Cc2ccc3c(c2)[C@H]2[C@H](CCN2C(=O)CC2CC2)[C@H](CO)N3)c1 | 0.183%
17 | COc1ccc2c3c([nH]c2c1)[C@@H](CO)N(S(C)(=O)=O)CC31CN(CC2CC2)C1 | 1.2%
18 | O=C(C[C@H]1C[C@@H]2c3cc(NC(=O)C4CCC4)ccc3O[C@@H]2[C@H](CO)O1)NCCN1CCCCC1 | -1.29%
19 | Cc1ccc(S(=O)(=O)N(Cc2cc3ccccc3[nH]c2=O)CC2CCCO2)cc1 (stereo not drawn) | 23.6% (active)
20 | Cc1ccc(NC2=C(Cl)C(=O)OC2OC(=O)c2ccccc2C)cc1 (stereo not drawn) | 17.3% (active)
21 | C[C@@H]1CN([C@@H](C)CO)S(=O)(=O)c2ccc(C#Cc3ccc(F)cc3)cc2O[C@@H]1CN(C)CC1CC1 | 15.1% (active)
22 | C=CCN1C(=O)C2(OCCCO2)c2cccc(Cl)c21 | -2.09%
23 | COCC(=O)N1CC(=O)N2[C@H](CO)[C@@H](c3ccc(C#CC4CCCC4)cc3)[C@H]2C1 | 0.692%
24 | O=C(C[C@@H]1CC[C@@H]2[C@H](COC[C@H](O)CN2S(=O)(=O)c2ccc(Oc3ccccc3)cc2)O1)NCCN1CCCCC1 | -3.74%
25 | COc1ccc(CN(C)C[C@@H]2OCCCC[C@@H](C)Oc3ccc(NC(=O)Nc4ccc(C(F)(F)F)cc4)cc3C(=O)N([C@H](C)CO)C[C@H]2C)cc1 | 6.39%
26 | CCc1cccc(NC(=O)O[C@H]2[C@H](OC(=O)Nc3ccccc3-c3ccccc3)[C@H](OC(=O)Nc3ccccc3-c3ccccc3)[C@@H](OC)O[C@@H]2CO)c1 | 17.1% (active)
27 | Cc1nn(CC(=O)Nc2ccc(F)cc2)c(=O)c2ccccc12 | -1.48%
28 | Cn1cnnc1SCC(=O)NNC(=O)COc1ccc(Br)cc1 | -1.96%
